Compound activity from PubChem.
D1 PAM: human D1 dopamine receptor positive modulation. hit rate 0.036% among 360,000. potentiation, % at 10 µM. HEK293 TREx D1 cells, calcium flux, dopamine EC20 potentiation. AID 504651. P21728; in the data active = potentiation above about 30%; also: 0% is about no effect
Target sequence (P21728 whole entry, looked up): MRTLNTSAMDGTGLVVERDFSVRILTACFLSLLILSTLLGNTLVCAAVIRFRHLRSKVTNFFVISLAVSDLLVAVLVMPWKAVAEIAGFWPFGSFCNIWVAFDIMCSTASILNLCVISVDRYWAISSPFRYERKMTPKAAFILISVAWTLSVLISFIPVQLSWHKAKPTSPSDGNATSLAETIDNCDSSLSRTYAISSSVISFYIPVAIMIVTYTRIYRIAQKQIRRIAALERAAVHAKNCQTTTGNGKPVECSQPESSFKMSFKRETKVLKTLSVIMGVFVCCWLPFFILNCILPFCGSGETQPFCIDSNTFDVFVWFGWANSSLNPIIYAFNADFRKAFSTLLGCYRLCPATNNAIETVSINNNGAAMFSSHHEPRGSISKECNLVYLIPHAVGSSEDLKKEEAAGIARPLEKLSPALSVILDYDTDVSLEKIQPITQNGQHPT
TRHR PAM: TRH receptor (human) allosteric enhancement; TRHR cells, fluo-8 calcium fluorescence, EC20 TRH enhancement; enhancement, % at 2 µM; hit rate 0.66% among 360,000; in the data active = enhancement above about 30%; also: 0% is about no effect
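TRHR-expressing cells loaded with fluo-8 calcium dye were read kinetically (ex 480/em 530) during compound addition, then stimulated with an EC20 of TRH (10 nM final). Enhancement of the Gq-mediated intracellular calcium response was scored.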
D1 antag: human D1 dopamine receptor antagonism; P21728; HEK293 TREx D1 cells, calcium flux, dopamine EC80; stronger effect = lower value; activity change, negative = inhibition, % at 10 µM; hit rate 3.2% among 360,000; AID 504652; in the data active = activity change below about -30%; also: % is scaled to controls: 0 for no effect and ±100 for the full control effect
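Cells carrying a force-coupled, tetracycline-inducible human D1 receptor report calcium flux. Each well gets a 10 s baseline, compound with 180 s monitoring, then an EC80 dopamine stimulus with a second 180 s kinetic read.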
D1 agonist: activates the human D1 dopamine receptor; P21728; HEK293 T-REx D1 cells, calcium flux, agonist mode; hit rate 1% among 360,000; activation, % at 2 µM; AID 504660; also: 0% is about no effect
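Tetracycline-induced HEK293 TREx D1 cells, force-coupled to calcium signalling, were dye-loaded with a no-wash calcium kit. Compound was pin-added after a 10 s baseline. Fluorescence was read kinetically at 1 cycle/s for 180 s, with calcium rises flagged as agonism.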
TRHR agonist: TRH receptor (human) agonism; P34981; TRHR cells, calcium flux fluo-8, FDSS agonist mode; activation, % at 2 µM; hit rate 0.18% among 360,000; also: 0% is about no effect
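Read-out: compound-evoked intracellular calcium rise in TRHR cells, fluo-8 dye, kinetic FDSS fluorescence at 1 s/cycle following a 10-cycle baseline. Cells cultured overnight before dye loading (30 min–1.5 h, RT).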
Numbers without * were called inactive; . = no result given. Compounds with a hit are over-represented: about 4.7% of the library has one in this group of screens. Rule as the data show it, unless noted: active = activation above about 30%; inactive = the rest.

SMILES	D1 PAM	TRHR PAM	D1 antag	D1 agonist	TRHR agonist
O=C(Nc1cccnc1)c1ccc(-c2ccccc2)cc1	-9	1	-30*	5	0
CCOC(=O)c1ccc(N2C(=O)c3n[nH]c(-c4ccco4)c3C2c2cccc(F)c2)cc1 (stereo not drawn)	9	34*	33	16	7
O=C(Nc1ccncc1)c1ccc(-c2ccccc2)cc1	-13	5	-39*	18	0
O=C(Nc1ccc(Cl)c(Cl)c1)N(Cc1c[nH]c2ccccc12)C1CCCCC1	5	1	19	2	2
O=C(NC1CCN(C(=O)Nc2ccc(F)cc2)CC1)c1cccc(F)c1	-6	6	12	1	0
CCN(CC)C(=O)c1cc(-c2ccc3c(c2)OCO3)on1	-8	4	-15	2	1
Cc1ccc(C(=O)OCC(=O)N2CCCC2)cc1	-7	13	-56*	1	0
O=C(Cn1cc2c(n1)CCCC2)NCCCN1CCN(Cc2ccccc2)CC1	-5	6	-24	1	0
COC(=O)C1=C(CS(=O)(=O)c2ccccc2)NC(=O)NC1c1ccc(O)cc1 (stereo not drawn)	-1	3	-6	1	1
Cc1ccc(C)c(OCCCCn2cnc3ccccc3c2=O)c1	-6	4	-19	39*	-1
Cc1ccc(S(=O)(=O)/C(C#N)=C/c2c(N3CCC(C(N)=O)CC3)nc3c(C)cccn3c2=O)cc1	-2	-2	-47*	11	0
Cc1cc(NS(=O)(=O)c2ccc(NC(=O)c3c(F)c(F)c(F)c(F)c3F)cc2)nc(C)n1	-8	1	-49*	3	0
COc1ccc(-c2cc3c(=O)n(CC(=O)Nc4ccc(Br)c(C)c4)ccn3n2)cc1OC	-1	-5	8	0	0
O=C(O)/C=C/C(=O)Nc1cccc(C(F)(F)F)c1	2	2	-5	3	0
CC1(C)SC(=S)N(/N=C/c2ccccc2)C1N(O)C(=O)Nc1ccc([N+](=O)[O-])cc1 (stereo not drawn)	-3	8	-37*	19	0
COc1ccc(NC(=O)Nc2sc(NS(=O)(=O)c3ccccc3)nc2C)cc1	-4	1	-39*	4	-1
O=[N+]([O-])c1ccc(NC(=S)NCc2ccc(F)cc2)cc1	-5	2	-35*	21	2
Cc1nn(-c2ccc(N3CCCC3)nn2)c(C)c1CCC(=O)N1CCN(c2ccc(F)cc2)CC1	-8	7	-6	0	-1
COC(=O)c1cc(NC(=O)/C=C/c2ccccc2)ccc1O	-5	-3	-14	1	-2
COc1cccc(NC(=O)c2ccc(-c3nc(COc4ccccc4)c(C)o3)cc2)c1	-7	1	-17	12	2
Oc1ccc(-c2cc(-c3ccc(O)cc3)nc(-c3ccccc3)n2)cc1	-5	-2	-40*	6	1
COc1ccccc1C(=O)Nc1ccnn1C1CCN(C(C)CSC)CC1 (stereo not drawn)	-6	-3	-40*	1	1
CCOc1ccc(-c2c(C(=O)N/N=C/c3cccs3)nnn2-c2nonc2N)cc1	5	20	32	10	3
CCCNC(=O)CSc1n[nH]c(=O)n1CCc1ccccc1	-8	12	2	2	-1
Cc1ccc(-c2c(C)c(-c3ccc(F)cc3)nc(N)c2C#N)o1	-8	-5	-31*	8	0
SMILES	D1 PAM	TRHR PAM	D1 antag	D1 agonist	TRHR agonist
NC[C@@H]1O[C@H](C23CC4CC(CC(C4)C2)C3)Cc2c1ccc(O)c2O	-5	3	-78*	118*	0
COC(=O)c1ccccc1N1C(=O)C2C(C1=O)[C@H]1C=C[C@@H]2C1 (stereo partly drawn)	-3	4	-4	2	0
O=C(CSc1cc(Cl)ccc1Cl)NCCCn1ccnc1	.	-5	-1	4	0
Cn1c(/C=C(\C#N)C(N)=S)ccc1-c1ccc(Br)cc1	-10	10	-37*	1	-1
CCn1ncc(C2=NOC(C(=O)NCC(C)C)C2)c1C (stereo not drawn)	-4	-2	12	1	2
COc1cc(C(=O)NCc2ccccc2)ccc1OC(F)F	6	4	-17	3	-1
O=c1[nH]c(Nc2ccccc2)cc2ccccc12	-1	-10	34	38*	0
Cc1ccc(NC(=O)NCc2cccn2Cc2ccccc2)c(C)c1	0	-4	-7	4	0
CCc1ccc(NC(=O)NCC2CCN(Cc3cccc(Cl)c3)CC2)cc1	-10	25	-37*	36*	2
CCN1C(=O)c2ccccc2Sc2ccc(C(=O)NCCCN3CCOCC3)cc21	-11	32*	-4	1	-1
O=C(CSC1=Nc2ccccc2N=C(c2ccc(F)cc2)C1)NCc1ccccc1Cl	-3	0	1	8	1
Cc1cccc(C(=O)NNC(=O)c2c(-c3ccccc3Cl)noc2C)c1O	-2	31*	2	2	0
Cc1csc(NC(=O)c2ccoc2C)n1	0	0	25	-3	0
COc1ccc(-c2noc(-c3ccc(NCc4ccc(C)cc4)c([N+](=O)[O-])c3)n2)cc1OC	1	-2	-68*	7	1
Cc1cccc(-n2c(N)cc(=O)nc2SCC(=O)Nc2ccc(F)cc2)c1C	-3	-1	-3	0	-1
CC(O)CNc1nc2sc3c(c2c(=O)n1CCc1ccccc1)CCCCC3 (stereo not drawn)	-7	5	-23	1	1
COC(=O)c1cc(-c2ccccc2)n[nH]1	9	2	-7	2	0
Cc1ccc(NC(=O)CCN2C(=O)c3ccccc3C2=O)cc1	-2	-8	-7	1	0
Cc1c(C(=O)Nc2ccc(S(=O)(=O)N(C)C3CCN(C)CC3)cc2)oc2c(Cl)cccc12	-2	-3	-60*	59*	0
Cc1ccc(C(=O)CSc2ncnc3ccccc23)o1	2	1	6	5	0
Cc1ccc(CN2C(=O)C(=O)c3cc(Br)cc(C)c32)cc1	-4	-26	-49*	28	7
COc1ccc(/C=N/NC(=O)c2ccccc2O)cc1CN1CCOCC1	-14	2	-33*	1	0
CCN(Cc1ccccc1)C(=O)CN1C(=O)NC(CC)(c2ccc(F)cc2)C1=O (stereo not drawn)	-15	31*	10	6	0
Cc1cc(-c2nc3ncccc3o2)ccc1NC(=O)c1ccc(Cl)cc1	-4	4	6	-1	0
C=CCOc1cccc(CNCc2ccncc2)c1	-7	-8	-35*	12	0
CC(=O)c1cccc(NC(=O)CN(C)Cc2ccc(OC(F)F)cc2)c1	-4	-7	-35*	8	-1
